Measured values published in PubChem BioAssay AID720706 (Broad Institute, 2013).
Hit rate of the full screen: of about 350,000 compounds, about 5,500 (1.6%) were called active.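 The calls were made as follows: active = significant combined selectivity score with lowered wild-type GFP, culture density cut under 30%, mutant RFP and density less affected; inactive = any of these conditions unmet.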 Only a selection was taken, and actives are over-represented in it overall.

Test: reduced GFP signal of wild-type E. coli, primary screen, bacterial rRNA inhibitor project, GFP/RFP fluorescence, OD600, single point (AID 720706)
Settings: E. coli WT GFP vs humanized-ribosome RFP mutants, 24 h; GFP signal change (wild-type ribosome): stronger effect = lower value, DMSO median 0, no signal -100; OD600 change: measured here: OD600 growth, DMSO median 0, no signal -100; RFP signal change: measured here: RFP humanized mutant strains, DMSO median 0, no signal -100, concentration not given here

Question: Which GFP signal change (wild-type ribosome) does the source give for O=[N+]([O-])c1ccccc1NCc1ccccc1Cl here?
Answer: -29.2% (active)

Question: And the OD600 change?
Answer: -20.4%

Question: What about the RFP signal change of the same compound?
Answer: -10.2%

Question: Which results are given for CCC(=O)N1[C@@H](CO)[C@H](c2ccc(-c3cccc(F)c3)cc2)[C@@H]1CNC(C)=O?
Answer: GFP signal change (wild-type ribosome): -3.61% (inactive); OD600 change: 3.25%; RFP signal change: 2.12%

Question: Which GFP signal change (wild-type ribosome) does the source give for CS(=O)(=O)N(CC(=O)N/N=C/c1ccccn1)c1ccc(Oc2ccccc2)cc1 here?
Answer: -25.9% (active)

Question: And the OD600 change?
Answer: -12.1%

Question: What about the RFP signal change of the same compound?
Answer: -0.663%

Question: What does the source list for Cc1ccc(C(=O)NN(CCC#N)C2=NS(=O)(=O)c3ccccc32)cc1?
Answer: GFP signal change (wild-type ribosome): 11% (inactive); OD600 change: 11%; RFP signal change: 1.04%

Question: With CCCC#Cc1ccc([C@@H]2[C@@H](CO)N3C(=O)CN(C(=O)Nc4ccc(F)cc4)C[C@@H]23)cc1 as the compound, how does the GFP signal change (wild-type ribosome) read?
Answer: -0.84% (inactive)

Question: And the OD600 change?
Answer: -38.9%

Question: And the RFP signal change?
Answer: 19.5%

Question: What does the source list for Cc1cccc(Nc2nc(-c3ccccc3)cs2)n1?
Answer: GFP signal change (wild-type ribosome): -36.3% (active); OD600 change: -28.1%; RFP signal change: -6.26%

Question: Which GFP signal change (wild-type ribosome) does the source give for O=C(N/N=C/c1ccco1)c1ccc(NC(=O)C2CC2)cc1 here?
Answer: 33.5% (inactive)

Question: What about the OD600 change of the same compound?
Answer: 14.7%

Question: And the RFP signal change?
Answer: 3.89%

Question: Which GFP signal change (wild-type ribosome) does the source give for COc1ccccc1-c1ccc([C@@H]2C[C@H]3[C@H](CON3C)CN2S(=O)(=O)c2cc(Cl)cc(Cl)c2)cc1 here?
Answer: 6.53% (inactive)

Question: What about the OD600 change of the same compound?
Answer: 14.8%

Question: And the RFP signal change?
Answer: -4.58%

Question: For OC[C@@H]1[C@@H](c2ccccc2)C2(CN(Cc3cccc(F)c3)C2)N1CC1CCCC1, which GFP signal change (wild-type ribosome) is on record?
Answer: -23.5% (inactive)

Question: And the OD600 change?
Answer: -64.7%

Question: And the RFP signal change?
Answer: 20.6%

Question: With O=C(CSc1nn(-c2ccc(F)cc2)c(=S)s1)NC1CCS(=O)(=O)C1 (centres undefined) as the compound, how does the GFP signal change (wild-type ribosome) read?
Answer: 9.16% (inactive)

Question: What about the OD600 change of the same compound?
Answer: 9.88%

Question: What about the RFP signal change of the same compound?
Answer: 20.6%

Question: With O=S1(=O)CC(N2CCN(Cc3ccccc3F)CC2)CN1Cc1cn(Cc2cccc(C(F)(F)F)c2)nn1 (centres undefined) as the compound, how does the GFP signal change (wild-type ribosome) read?
Answer: -29.5% (active)

Question: And the OD600 change?
Answer: -22.9%

Question: What about the RFP signal change of the same compound?
Answer: -2.53%

Question: With C[C@@H]1CN([C@H](C)CO)C(=O)c2cc(-c3ccc(F)cc3)cnc2O[C@@H]1CN(C)Cc1ccc(C(=O)O)cc1 as the compound, how does the GFP signal change (wild-type ribosome) read?
Answer: -4.64% (inactive)

Question: And the OD600 change?
Answer: 1.8%

Question: And the RFP signal change?
Answer: -8.48%

Question: Which results are given for Cn1c(SCC(=O)N2CCCCC2)nc2c(c1=O)SCC2?
Answer: GFP signal change (wild-type ribosome): 5.14% (inactive); OD600 change: -0.579%; RFP signal change: -0.99%

Question: Which results are given for COc1ccc(CCNc2ncnc3c2nnn3Cc2ccccc2)cc1?
Answer: GFP signal change (wild-type ribosome): 4.94% (inactive); OD600 change: 7.23%; RFP signal change: -1.23%

Question: With O=C(NNc1cc(Cl)cc(Cl)c1)c1c(F)cccc1Cl as the compound, how does the GFP signal change (wild-type ribosome) read?
Answer: -4.44% (inactive)

Question: And the OD600 change?
Answer: -4.42%

Question: And the RFP signal change?
Answer: -0.438%

Question: With O=C(CSc1nc2ccccc2[nH]1)N/N=C/C=C\c1ccccc1[N+](=O)[O-] as the compound, how does the GFP signal change (wild-type ribosome) read?
Answer: -28.1% (active)

Question: What about the OD600 change of the same compound?
Answer: 3.26%

Question: What about the RFP signal change of the same compound?
Answer: 1.21%

Question: Which GFP signal change (wild-type ribosome) does the source give for CC(O)c1ccc(OCCN(C)c2ccccn2)cc1 (centres undefined) here?
Answer: 7.56% (inactive)

Question: What about the OD600 change of the same compound?
Answer: 9.08%

Question: What about the RFP signal change of the same compound?
Answer: -0.281%

Question: For COc1ccc(OC)c(/C=C/C(=O)c2ccc3c(c2)OCO3)c1, which GFP signal change (wild-type ribosome) is on record?
Answer: 0.015% (inactive)

Question: And the OD600 change?
Answer: -9.29%

Question: What about the RFP signal change of the same compound?
Answer: -8.02%
